The whole screen tested about 2,300 compounds, of which about 550 (24%) were called active. The list is a sample of the results. Entries with a potency or affinity are not part of this list. Values without a mark were called inactive. How the calls were made is not given here.
Assay: Vero E6 cell cytotoxicity, dose response, cytotoxicity control for non-replicating M. tuberculosis project, secondary assay (AID 492998);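 further: 100% = vehicle-treated cells and 0% = background wells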
Conditions: series mostly up to 20 µM; viability: at the top concentration

SMILES	viability
O=C(c1ccc(Cl)cc1)c1nnc(-c2ccncc2)o1	92.7%
O=C(COC(=O)c1ccc([N+](=O)[O-])s1)Nc1ccc(Cl)cn1	92.2%
CCN1CCN(C(=O)CN(Cc2ccccc2)S(C)(=O)=O)CC1	103%
Clc1ccc(SCCOCCN2CCc3ccccc3C2)cc1	89.1%
O=c1oc2ccccc2c2c1nnn2CCO	94.4%
CCC(C)c1ccc(O)c(/C=N/O)c1 (stereo unspecified)	99.8%
COc1ccc2c3c(cccc13)OCC2=O	94.7%
COc1ccc(NC(=O)c2ccc(COCC(F)(F)C(F)F)cc2)cc1	95.8%
O=C(NCCC1CCCC1)c1cccs1	96.5%
O=C1CC(N2CCN(Cc3ccccc3)CC2)C(=O)N1CCc1ccccc1 (stereo unspecified)	93.1%
O=C(N/N=C/c1cccc2cccnc12)c1ccccc1O	78.1%
CCCOc1ccc(CCC(=O)N/N=C/c2ccc([N+](=O)[O-])o2)cc1	70.6%
COCCNC(=O)CC(=O)N/N=C/c1cccc(C(=O)OC)c1	97.4%
NC(=O)N/N=C\c1cc(Br)ccc1O	92.7%
COC(=O)COc1ccc2c(-c3ccc(OC)cc3)cc(=O)oc2c1	104%
Cc1cccc(C)c1N1C(=O)CC(N2CCSCC2)C1=O (stereo unspecified)	98.7%
Cc1ccc(C(=O)OCC(=O)N2CCCCCC2)c(O)c1	109%
Cc1ccc(CCC(=O)Nc2ccc([N+](=O)[O-])cc2)o1	111%
CN(C)c1ccc(NC(=O)COC(=O)c2cc(Cl)ccc2[N+](=O)[O-])cc1	108%
CC[n+]1c(/C=C(\C)Nc2ccccc2)sc2ccccc21	99.1%
CC(C)(C)c1cc(CN2CCN(CCO)CC2)cc(C(C)(C)C)c1O	110%

SMILES	viability
COc1ccc(-c2noc(CCC(=O)Nc3cccc(C)c3)n2)cc1	106%
Cc1ccc2c(CC(=O)OCC(=O)Nc3ccc(Cl)cn3)coc2c1	87.6%
CC(C)OC(=O)COc1ccc(-c2ccccc2)cc1	104%
OC(CNCCc1ccc(C(F)(F)F)cc1)COc1ccc2ccccc2c1 (stereo unspecified)	95.2%
Cc1noc(C)c1COc1ccc(C(=O)Nc2ccccn2)cc1	106%
N#Cc1nc(-c2ccc(OCc3ccccc3)cc2)oc1NCCCn1ccnc1	85.7%
O=C(c1ccccc1[N+](=O)[O-])N1N=C(c2ccccc2)CC1(O)C(F)(F)F (stereo unspecified)	102%
CC1=NN(C(=O)c2ccc(Cn3nc(C)c(Br)c3C)cc2)C(O)(C(F)(F)F)C1 (stereo unspecified)	91.5%
CC1=NN(C(=O)c2csc(C(C)C)c2)C(O)(C(F)(F)F)C1 (stereo unspecified)	91.2%
CC1=NN(C(=O)c2csc(C)c2)C(O)(C(F)(F)F)C1 (stereo unspecified)	99.1%
CC(=O)N(c1nnc(-c2ccc(C)cc2)s1)C1CCCC1	98%
COc1ccc(-c2nnn(Cc3ccccc3)n2)cc1	94.7%
Cc1nnc(N/N=C/c2ccc(-c3ccc(Br)cc3)o2)n1N	104%
O=C(OCC(=O)N1CCC(c2ccccc2)=N1)c1ccc([N+](=O)[O-])s1	93.3%
O=C(NCCCN1CCOCC1)c1ccc(CSc2ccc(Cl)cc2)cc1	84%
COc1cccc(C(=O)OCn2nnc3ccccc3c2=O)c1OC	105%
O=C(OCn1nnc2ccccc2c1=O)c1ccc(Br)o1	92.8%
CCc1cc(OCCCCNCc2ccccc2)ccc1Cl	81.4%
C=CCOc1ccc(CNCCO)cc1OCC	98.3%
CCCn1nnnc1NCc1ccc(CC)cc1	105%
O=C(CCCSc1nc2ccccc2s1)NCc1ccco1	89.1%

SMILES	viability
CC(C)CCC1=NN(C(=O)c2ccco2)C(O)(C(F)(F)F)C1 (stereo unspecified)	97.2%
O=C1CC(=O)CC(c2ccccc2)C1	86.2%
Cc1cccc(N2CCN(Cc3ccc([N+](=O)[O-])o3)CC2)c1C	90.5%
NC1=NC[C@H](Cc2ccccc2)N1CCCCC1CCCCC1	89.4%
CCCC(=O)N1CCC(Cc2ccccc2)CC1	100%
CCc1ccc(N2CCN(CCNC(=O)Nc3ccc(OC)cc3)CC2)cc1	91.2%
COc1ccc(-c2cc(C(F)(F)F)nc(S(C)(=O)=O)n2)cc1	88.1%
CC(=O)Oc1c(-c2ccco2)oc2ccccc2c1=O	93.2%
O=C(Oc1c(-c2ccco2)oc2ccccc2c1=O)c1cccnc1	101%
Cc1ccc2c(C)ccc(O)c2n1	109%
Cc1cccc(NCc2nnc(-c3ccccc3)o2)c1C	103%
CC(C)(C)C(=O)COc1ccccc1[N+](=O)[O-]	81.5%
Cc1cccc(C(=O)Nc2nnc(-c3cccnc3)o2)c1	79.9%
O=C(Nc1nnc(-c2ccc3c(c2)CCCC3)o1)c1c(F)cccc1F	97.8%
CCS(=O)(=O)c1ncc(Cl)c(C(=O)Nc2ccc(S(=O)(=O)N(C)c3ccccc3)cc2)n1	90.6%
COc1cccc(C(=O)OCC(=O)Nc2nnc(-c3ccccc3)o2)c1	93.5%
CCOc1ccc(C(=O)Nc2nnc(C3=COCCO3)o2)cc1	78.7%
CCOc1ccccc1C(=O)OCC(=O)Nc1nnc(-c2ccccc2)o1	89.8%
CCCCNC(=O)Nc1nnc(-c2ccc(OCC)cc2)o1	87.6%

Reference: PubChem BioAssay AID492998 (Southern Research Specialized Biocontainment Screening …, 2010)
